We go through 106 compounds from ChEMBL document CHEMBL4513216, “Probing the Open Global Health Chemical Diversity Library for Multistage-Active Starting Points for Next-Generation Antimalarials” (ACS Infect Dis, 2020).

SMILES strings stand for the structures. Out of some 68,000 compounds screened, about 2,700 (4%) showed an effect of 50% or more. What follows is part of a selection rich in strong results, with near analogues and random picks from the rest.

For the assay, the system named is Plasmodium berghei. Put plainly: Screen against P. berghei liver stage (PbLuc), transformed with Luciferase, at 2uM. It counts as functional, HepG2. Conditions: tested at 2 uM.
As to `CC(C)COCCC(=O)Nc1c(-c2ccc(F)cc2)ncn1C`, the INHIBITION came out at 60.43%.
On to `Cn1nc(C2CCCN(Cc3ccc(F)c(F)c3)C2)c2nccnc21` (stereo unspecified), for which the INHIBITION is 38.65%.
With `COc1ccc2cnn(CC(=O)NC3CCCC3)c(=O)c2c1OC`, the INHIBITION was 45.14%.
As for `CCOc1ccccc1C(CC(=O)Nc1ncc(C)s1)NC(C)=O` (stereo unspecified), the INHIBITION is -32.89%.
In the case of `O=C1CCC2(CCCN(c3ncc(Cl)cc3F)C2)CN1CC1CC1` (stereo unspecified), the INHIBITION is reported as -31.23%.
`CSCC(C)(O)CNc1cccc(F)c1C#N` (stereo unspecified): the INHIBITION is given as 52.6%.
Then `COCCN(Cc1ccc(C)o1)C(=O)Nc1nnc(C(F)F)s1`, with -44.8%; and `Cc1nc(-c2ccccc2)n(CC(=O)NC2CCCC2)n1`, with 37.68%; and `CCCS(=O)(=O)N1CCOC2(CCCN(c3ccc(C)nn3)C2)C1` (stereo unspecified), with -15.73%.
Turning to `COCC(=O)N1CCN(C(=O)c2cccs2)[C@@H](C(=O)OC)C1`, the INHIBITION is listed as -19.02%.
For `Cn1c(CN2CCOC[C@H]2c2nc(C(C)(C)C)co2)nc2ccccc21`, the INHIBITION is on record as -39.35%.
In the case of `Cc1nc(N2CCN3CCCCC3C2)nc2cc(S(C)(=O)=O)ccc12` (stereo unspecified), the INHIBITION is listed as -15.11%.
On to `CC(=O)N1CCC2(CC1)CN(C(=O)c1ccc3c(c1)OCCO3)C2`, for which the INHIBITION was 41.38%.
`CC(C)c1nn(C)c(N(C)C)c1CNCc1cccc(CN(C)C)c1`: the INHIBITION is reported as -36.7%.
Then `Cc1cc(F)c(S(=O)(=O)N(C)CCn2cccn2)cc1F`, with 50.03%; and `CCOCC1CN(C(=O)Cc2ccsc2)Cc2ccnn2C1` (stereo unspecified), with 21.77%.
Regarding `CC(C)c1cccc(S(=O)(=O)NCCCN2CCC(O)CC2)c1`, the INHIBITION was -13.21%.
Turning to `O=C(CS(=O)(=O)Cc1cc(Cl)c2c(c1)OCCCO2)NCC1CC1`, the INHIBITION is 2.77%.
Consider `Cc1cccc2c1ccn2CCC(=O)Nc1c2c(nn1C)CSC2`, for which the INHIBITION is reported as 13.65%.
In the case of `CCN1CC2(CNCCN(C(=O)Nc3ccccc3)C2)CC1=O` (stereo unspecified), the INHIBITION was 17.77%.
Consider `CC(=O)N1CC2(CCCCN2Cc2ccc(Cl)cc2)Cc2ccccc21` (stereo unspecified), for which the INHIBITION was determined as -31.86%.
Then `COCCNC(=O)CCNc1cc(C)nc(-c2ccncc2)n1`, with 69.06%; and `CC(C)C(C#N)N1CCN(Cc2nccn2CC(F)(F)F)CC1` (stereo unspecified), with -16.4%; and `Cc1ccc(C(=O)N2C[C@H]3CC[C@@H](C2)N(Cc2ccccc2)C3)cn1`, with -17.44%.
Consider `CC(NCC1CCN(CCO)CC1)c1ccc(Cl)cc1` (stereo unspecified), for which the INHIBITION came to 56.49%.
As for `O=C(NCc1cnc2n1CCN(CC1CCOCC1)C2)c1ccno1`, the INHIBITION amounted to -14.52%.
Regarding `COc1ccc(OCc2cc(C(=O)N3CC=CC3)n[nH]2)c(Cl)c1`, the INHIBITION came to 27.77%.
Regarding `COc1cc(CN2CCCCCC2c2cccs2)cc(OC)c1OC` (stereo unspecified), the INHIBITION came out at 11.24%.
Regarding `O=C(Nc1cnccn1)[C@@H]1C[C@H]2OCC[C@H]2N(Cc2ccsc2)C1`, the INHIBITION is reported as 59.52%.
As to `CCc1ncc(CN2CCN(c3cc(NC4CC4)nc(N)n3)CC2)cn1`, the INHIBITION is recorded as -18.65%.
As to `CCc1cc(NCCN2CCNC2=O)n2nc(C)c(C)c2n1`, the INHIBITION came out at -35.07%.
For the compound `COc1ccc(N2CCC(N3C[C@H](NC(C)=O)[C@@H](C(C)C)C3)CC2)cc1`, the INHIBITION is 55.36%.
For `COCCN1CCO[C@@H]2CN(C(=O)Cc3ccc(F)cc3)CC[C@@H]2C1`, the INHIBITION is reported as 3.72%.
As to `COc1ccc(F)cc1C(=O)N1CCC2(CCC(=O)N(C(C)C)C2)CC1`, the INHIBITION came out at 23.76%.
For the compound `CN1CCN(Cc2nnc(C3CCN(C(CO)CO)CC3)n2C)CC1`, the INHIBITION was determined as 59.68%.
With `COCCN1CCN(C(=O)c2ccc(C)cc2F)[C@H]2CS(=O)(=O)C[C@H]21`, the INHIBITION is on record as 32.26%.
As for `CN1[C@@H]2CC[C@H]1CN(C(=O)c1ccc(-c3ccccc3)[nH]1)CC2`, the INHIBITION came to 21.95%.
For the compound `O=C(Nc1cccc(Cl)c1)c1nn(C2CCS(=O)(=O)C2)c2c1CCCC2` (stereo unspecified), the INHIBITION is 21.33%.
As to `CCOc1ccc(Oc2cc(CN)ccn2)cc1`, the INHIBITION stood at 16.95%.
Consider `Cc1cc(C(=O)N2CCCC(O)(CN3CCCC3)C2)ccc1Cl` (stereo unspecified), for which the INHIBITION is listed as 19.36%.
In the case of `O=C(Nc1ccc2c(c1)OC1(CCCCC1)O2)c1ccc(=O)[nH]n1`, the INHIBITION was -5.9%.
With `O=C(NC1CCCC1)C1CCN(c2cc(-n3ccnc3)ncn2)CC1`, the INHIBITION is reported as 70.33%.
Then `CC(C)c1nn(C)c(Cl)c1CNC1CCOc2ccccc21` (stereo unspecified), with -14.17%.
`CC(C)(C)c1n[nH]cc1CNC1CCC(C(F)(F)F)CC1` (stereo unspecified): the INHIBITION came out at 64.92%.
As for `O=S(=O)(NCC1(c2cccs2)CCOCC1)c1ccc2c(c1)OCCO2`, the figure is -12.08%.
As for `Nc1cc(C(=O)N2CCC(Oc3cccc(C(F)(F)F)c3)CC2)ccn1`, the figure is 72.05%; as for `COc1ccc(CNC(=O)N(Cc2ccc(F)cc2F)C2CC2)cn1`, -67.07%; as for `COC(=O)c1cccc2nc([C@H]3CCN(Cc4ccccc4)C3)oc12`, 1.29%.
As for `CC(C)c1ccc(OCC(=O)N(C)C)cc1`, the figure is -32.48%; as for `Nc1nc(NCCc2[nH]nc3c2CCCC3)cc(N2CCOCC2)n1`, 67.28%; as for `CC(O)(CN1CCN(CCO)CC1)c1cccc(C(F)(F)F)c1` (stereo unspecified), -27.62%.
Take `Cc1cnn(CC2CN(c3ccc(C#N)cn3)CCO2)c1` (stereo unspecified): the INHIBITION was -11.2%.
Then `CC(c1ccncc1)n1cc2nc(N(C)C)[nH]cc-2c1=O` (stereo unspecified), with 20.82%; and `Nc1ncc(-c2ccc(F)cc2)c(C2CCCNC2)n1` (stereo unspecified), with 54.2%.
For `Cn1cc(Cl)c(C(=O)N2CCC(N3CCc4ccccc4C3)CC2)n1`, the INHIBITION was 18.63%.
As for `Nc1ncnc2[nH]c(N3CCCCC3)nc12`, the figure is -87.36%; as for `O=C(C1CCCC1)N1CCC2(CC1)COCCN2CC1CC1`, -11.91%.
As for `c1ccc(-c2ccc(C3CNCCO3)nc2)cc1` (stereo unspecified), the INHIBITION worked out at 36.92%.
Take `Cn1c(N)nnc1SCC1OCCc2ccccc21` (stereo unspecified): the INHIBITION came to 18.52%.
Regarding `N#CC1(NC(=O)COC(=O)Cn2cccn2)CCCC1`, the INHIBITION is on record as -40.04%.
Then `Cc1ccc(S(=O)(=O)N2CCCCC(N3CCN(C)CC3)C2)cc1F` (stereo unspecified), with 50.3%.
For the compound `O=C(CCO)N1C[C@H]2CN(c3ccccc3)C(=O)[C@H]2C1`, the INHIBITION is 54.01%.
For `CN(Cc1ccco1)C[C@H]1OC[C@@H]2CCN(Cc3ccsc3)C[C@@H]21`, the INHIBITION was determined as 22.89%.
Regarding `Cc1cc(C(C)(O)CNC(=O)OC(C)(C)C)c(C)o1` (stereo unspecified), the INHIBITION amounted to 25.21%.
Consider `CCN(Cc1cc(F)c(OC)c(Cl)c1)Cc1nc(COC)no1`, for which the INHIBITION came out at -20.98%.
With `CCCc1nc(N2CCCC(C)C2)c2c(n1)c(C)nn2CC` (stereo unspecified), the INHIBITION worked out at 15.58%.
In the case of `O=C(c1cscn1)N1CC[C@@H]2[C@@H]1CCN2c1ccccn1`, the INHIBITION is recorded as 36.03%.
Consider `Cn1cc(C2CCCN2C(=O)CCCOCc2ccccc2)cn1` (stereo unspecified), for which the INHIBITION came to -3.9%.
For `Cc1nc(N(C)C)nc2c1COCC21CCN(CC2CC2)C1` (stereo unspecified), the INHIBITION was -54.51%.
Then `CC(C)C(C)(C#N)NC(=O)Cn1cc(Cl)cn1` (stereo unspecified), with 26.74%.
Then `Cn1cc(C(=O)O)c(-c2ccc(F)cc2F)n1`, with 31.51%.
`Cc1cc(N)cc(C2CN(Cc3cc[nH]n3)CCO2)n1` (stereo unspecified): the INHIBITION was 26.14%.
Regarding `O=C(NCC1CC1)c1n[nH]c2c1CNCC2`, the INHIBITION is reported as 5.69%.
Take `CCNc1ncc(C(=O)NCCc2csc(CSC)n2)cn1`: the INHIBITION turned out to be -45.11%.
As to `Cc1nc2c(c(=O)[nH]1)CN(Cc1ccc3c(c1)CCCN3C)CC2`, the INHIBITION was 30.25%.
As for `O=C(c1cncc(NCC2COc3ccccc3C2)n1)N1CCOCC1` (stereo unspecified), the figure is 10.77%; as for `O=C(Cn1nc(C(F)(F)F)c(Br)c1C1CC1)N1CCOCC1`, 6.33%; as for `N#Cc1ccc(CN2CCCN(CCCn3cncn3)CC2)cc1`, 65.3%.
Then `COc1cccc(CN2CCc3nc(C(=O)NCC(C)C)sc3CC2)c1`, with -4.19%; and `Cc1ccc(S(=O)(=O)NC[C@H]2OC[C@@H](NCc3ccncc3)[C@@H]2O)cc1`, with 16.47%.
In the case of `COc1ccccc1C(=O)N1CCC(Oc2ccc(C#N)cn2)CC1`, the INHIBITION turned out to be 64.74%.
In the case of `CCCc1nc(CNC2(c3nccs3)CCCC2)cs1`, the INHIBITION turned out to be 58.68%.
As to `CO[C@H]1C(=O)N(C)C2(CCNCC2)[C@@H]1C(=O)Nc1ccccc1`, the INHIBITION is on record as 36.1%.
Take `CC(NCCN1CCN(C(=O)C2CCCC2)CC1)c1ccccn1` (stereo unspecified): the INHIBITION came to -21.99%.
Turning to `O=S1(=O)CCC(n2nc(COc3ccccc3)nc2-c2cnccn2)C1` (stereo unspecified), the INHIBITION was -5.42%.
On to `O=C(NC[C@]1(O)CCN(Cc2ccsc2)C[C@H]1O)c1c[nH]cn1`, for which the INHIBITION worked out at 69.45%.
Turning to `Cc1cccc(N2CCCC3(C2)CN(S(C)(=O)=O)CCO3)c1` (stereo unspecified), the INHIBITION is -51.66%.
`CCCNc1ncc(CN2CCC3(CCNC(=O)CC3)CC2)cn1`: the INHIBITION amounted to 56.78%.
Then `O=C1N(Cc2ccccc2)C[C@H]2CN(Cc3ccccc3Cl)CCN12`, with 64.44%; and `Cc1oncc1C(=O)N1CCc2ncnc(-c3cnn(C)c3)c2CC1`, with 33.74%.
On to `CC1CN(Cc2ccccc2)CCCN1CCS(C)(=O)=O` (stereo unspecified), for which the INHIBITION was -7.07%.
For `O=C(CC1CC1)N[C@@H]1CN(C(=O)c2cccs2)C[C@@H]2CCCO[C@@H]21`, the INHIBITION amounted to 45.36%.
`Cc1ccc(OCC(C)NS(C)(=O)=O)cc1` (stereo unspecified): the INHIBITION was 41.84%.
`CCCc1nccn1-c1ccc(C(C)O)cc1` (stereo unspecified): the INHIBITION is listed as 10.23%.
On to `C1CC(N2C[C@@H]3COC[C@]3(COCC3CCOCC3)C2)C1`, for which the INHIBITION is recorded as 22.96%.
Then `COc1ccc(CCC(=O)N(C(C)C)C2CCOCC2)cc1`, with 20.76%; and `Cc1nc(C)n(CC2CN(Cc3ccccc3OC(C)C)CCO2)n1` (stereo unspecified), with -3.06%; and `CCCNC(c1ccc(F)cc1)c1cccnc1` (stereo unspecified), with 26.18%.
On to `CCCc1ccc(CN2CCC3(CCC(=O)N(CCCOC)C3)CC2)o1`, for which the INHIBITION was -26.08%.
As to `CCC(C(=O)N(C)Cc1cc(COC)[nH]n1)n1cccn1` (stereo unspecified), the INHIBITION is reported as 19.12%.
Take `CCC(=O)N1CCC2(CC1)CC(CC(=O)N(C)C)c1ccc(F)cc12` (stereo unspecified): the INHIBITION worked out at -0.45%.
As for `Cc1cnn(CCC(=O)N2CCCN(c3ccccc3C#N)CC2)c1`, the INHIBITION is on record as -43.47%.
As for `CC(Nc1ccn(Cc2ccccn2)n1)C(=O)NC(C)(C)C` (stereo unspecified), the INHIBITION is -48.1%.
Then `c1cc(CN2CCOCC3(CCN(CC4CCOCC4)CC3)C2)ccn1`, with 26.76%; and `CCOc1ccccc1C(CC(=O)Nc1nc(C)cs1)NC(C)=O` (stereo unspecified), with 67.59%.
Turning to `CCCS(=O)(=O)NC(C)C(=O)NCc1ccc(N2CCN(C)CC2)nc1` (stereo unspecified), the INHIBITION was found to be -34.5%.
